Experimental findings from PMC7819943, “Rice protein-binding microarrays: a tool to detect cis-acting elements near promoter regions in rice” are described below.

Whole data set: some 68,000 sequences, median “fluorescence intensity (a.u.)” near 9,100, cut for the highest 2% near 16,000. For the sample, the highest values were picked, then their nearest neighbours and some sequences at random.

Sequence of OsWRKY34 (Q0JBA9 entry or part of it): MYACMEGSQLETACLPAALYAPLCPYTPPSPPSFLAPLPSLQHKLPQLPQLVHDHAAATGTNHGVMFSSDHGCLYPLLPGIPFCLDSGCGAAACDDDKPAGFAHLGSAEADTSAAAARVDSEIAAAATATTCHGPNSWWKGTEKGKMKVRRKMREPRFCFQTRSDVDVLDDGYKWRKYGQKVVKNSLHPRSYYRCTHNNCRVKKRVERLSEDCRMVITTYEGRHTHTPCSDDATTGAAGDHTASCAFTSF

The assay has as its target OsWRKY34 (Oryza sativa, UniProt Q0JBA9 1-250). In words: protein-binding microarray (RPBM); PBS, 2% BSA, 51.3 ng/ul salmon testes DNA, 50 uM zinc acetate, 200 nM TF, 25 C, 1 h; high values mean tight binding. Particulars: protein: recombinant; tags: N-terminal polyhistidine and DsRed monomer fusion (pET32a); label: CyDye5-dUTP incorporated in the synthesized complementary strand; 3' TTTTT single-stranded linker to array surface; dsDNA, one strand shown. In a few lines: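 Per-feature fluorescence intensity (arbitrary units), read on an Axon 4000B scanner, is the binding signal. Transcription factors carrying an N-terminal polyhistidine tag and DsRed fusion were expressed in E. coli BL21-CodonPlus and purified on Ni–NTA. A custom Agilent array, made double-stranded by primer extension with Cy5-dUTP and blocked with 2% BSA, was incubated with 200 nM protein in PBS, 2% BSA, salmon testes DNA and 50 µM zinc acetate at 25 °C for 1 h and then washed.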
As to “GCTGGCGCCGGAGAGAGAGAGTGGGTTGGTTGTAATAAATCGGAGTCACCTAGTGCAG”, the binding signal is 9290 fluorescence intensity (a.u.).
Regarding “TCCTCTCCCACCAATCCTTTGATCCATTCATCCCAACTTCCGGAGTCACCTAGTGCAG”, the binding signal is 9340 fluorescence intensity (a.u.).
For the sequence “ACTTTTCGCTTTTTATATTTGCATAATTTTTTTCAATAAGCGGAGTCACCTAGTGCAG”, the binding signal was 8150 fluorescence intensity (a.u.).
For “TACTTGCACTTTACTATATTCTTGCTGTTACGCACCACATCGGAGTCACCTAGTGCAG”, the binding signal is 14600 fluorescence intensity (a.u.).
For “TGTTGACTTTTTTTATTAACGTTTAGCATTTATCTTATTTCGGAGTCACCTAGTGCAG”, the binding signal was 18000 fluorescence intensity (a.u.).
“CTCCGCCGTCGCGTCCCCGCCGCCGCCGCCCGCCTTCCCCCGGAGTCACCTAGTGCAG”: the binding signal is 9960 fluorescence intensity (a.u.).
To “ACTCCGGCGGGTTAGGGTTTGGGGTTGGGGTGAGGGTAGGCGGAGTCACCTAGTGCAG” belongs 10900 fluorescence intensity (a.u.); to “ATGACATACTAATAGATGATACTATTGACTTTTTTTCTATCGGAGTCACCTAGTGCAG”, 9980 fluorescence intensity (a.u.).
Regarding “CACTCTCTCTCGCTGTCTTTCTCTCCTTCCATTTCATTTCCGGAGTCACCTAGTGCAG”, the binding signal is 8250 fluorescence intensity (a.u.).
As to “TTATATGATGTTGTTGACTTTTTGACAAATGTTTAATCATCGGAGTCACCTAGTGCAG”, the binding signal is 8810 fluorescence intensity (a.u.).
Turning to “CGTTTTCTTTTTTCTTCCTCGCTTTCTCTCTCTCTCTCTCCGGAGTCACCTAGTGCAG”, the binding signal was 11600 fluorescence intensity (a.u.).
Regarding “GTCTCGCTTTCTCTCTCTAGGGTTTTTCCCCACTTTCGTTCGGAGTCACCTAGTGCAG”, the binding signal is 13700 fluorescence intensity (a.u.).
Consider “TTTTCAATTTTCTGGTTGAGTAGGGGTTCGGAATTTTCTTCGGAGTCACCTAGTGCAG”, for which the binding signal was 10600 fluorescence intensity (a.u.).
For the sequence “CCGCCGGACTCTCAAAATCCCAAGTCTCAACTCGATCAGCCGGAGTCACCTAGTGCAG”, the binding signal was 8170 fluorescence intensity (a.u.).
The same measure for “CTCCTCATCCATCCACCACACCACTTGCCTCCAAACAAAACGGAGTCACCTAGTGCAG”: 9340 fluorescence intensity (a.u.); for “GACGTGGCTATGGGTGGGCGTTGCGAGCCGGCATTTTATACGGAGTCACCTAGTGCAG”: 16400 fluorescence intensity (a.u.); for “CTCCATATTTTAATGTATGCCGCCGTTGACTTTTTGTTTACGGAGTCACCTAGTGCAG”: 20200 fluorescence intensity (a.u.).
For the sequence “TCGGGGCGGGTCTGGGAGGGCTTGCGCTTGACACGGACGACGGAGTCACCTAGTGCAG”, the binding signal is 17200 fluorescence intensity (a.u.).
In the case of “GGATTCGGAGGCGGGTGGGAGTGGGAGAGTGAGAGGGGCTCGGAGTCACCTAGTGCAG”, the binding signal is 16200 fluorescence intensity (a.u.).
Regarding “CTCGGGAATTCGGGTGGTTTGGTTGGGTTTCGTGGAGAATCGGAGTCACCTAGTGCAG”, the binding signal is 18700 fluorescence intensity (a.u.).
Consider “TACTTTATCCGCGGCGGGTAGCTGGGGAGGGAGGGGAGGCCGGAGTCACCTAGTGCAG”, for which the binding signal was 22500 fluorescence intensity (a.u.).
With “ATGGCAACGACCCAGTTCTGTCCGAGTAGGACTCCTTCCACGGAGTCACCTAGTGCAG”, the binding signal is 8310 fluorescence intensity (a.u.).
Turning to “AATCGCTTTCTCTCTCTTCTTCCTTGCTCTCTCATACAACCGGAGTCACCTAGTGCAG”, the binding signal was 10200 fluorescence intensity (a.u.).
In the case of “GATTCATCTTGCCCTCAAAGTTTCCTGCTTTGTTTGATCACGGAGTCACCTAGTGCAG”, the binding signal is 9520 fluorescence intensity (a.u.).
Consider “CACCTTTTTTTAATTTTTTGGTTTCCAATTTTTATTTTTTCGGAGTCACCTAGTGCAG”, for which the binding signal is 10900 fluorescence intensity (a.u.).
The same measure for “CCTTGGGTGGGTACGGATTGGATTAGGGAGGGGAGCACAACGGAGTCACCTAGTGCAG”: 17600 fluorescence intensity (a.u.); for “TAACGCCGTTTACCTTTTAACAAACGTTTTACCTTTCGTTCGGAGTCACCTAGTGCAG”: 10400 fluorescence intensity (a.u.); for “AATCCATAATTAGTAAATATTTACTGTAGCACCATATTGTCGGAGTCACCTAGTGCAG”: 9810 fluorescence intensity (a.u.).
As to “GTAGCAATGGGCGGCGGGGAGCGGGGCTGAGCGGCAGCCGCGGAGTCACCTAGTGCAG”, the binding signal is 8150 fluorescence intensity (a.u.).
